# Measurements published in PubChem BioAssay (NCI).
# This is part of a sample that, as a whole, favours compounds with a hit. Of some 79,000 tested, about 15% had one in any assay. A number with no mark means an inactive call. Active and inactive are the calls of the source. No stated cut-off is given here; in the data, active means growth inhibition above about 70%; inactive means the rest.
# Legend:
# [1] = NCI Yeast Anticancer Drug Screen. Data for the rad50 strain (AID 155);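 further: 0% = growth of vehicle-only cultures of the same strain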; conditions: S. cerevisiae rad50 strain growth inhibition, hits give high values
# How it was run: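 A DNA repair-deficient yeast mutant serves as the test organism; compound-induced growth inhibition is calculated against vehicle-treated cells.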
# [2] = NCI Yeast Anticancer Drug Screen. Data for the mec2-1 strain (AID 157); conditions: S. cerevisiae mec2-1 strain, hits give high values
# How it was run: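 Readout is yeast growth inhibition, normalised to vehicle-treated controls, in the mec2-1 strain exposed to compound.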
# [3] = NCI Yeast Anticancer Drug Screen. Data for the sgs1 mgt1 strain (AID 161);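 further: 0% = growth of cultures given vehicle only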; conditions: S. cerevisiae sgs1 mgt1 strain, hits give high values
# How it was run: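 Yeast cells carrying a defined DNA-repair defect were exposed to test compounds. Growth inhibition was measured relative to vehicle-treated controls.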
# [4] = NCI Yeast Anticancer Drug Screen. Data for the cln2 rad14 strain (AID 165);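 further: 0% = growth equal to vehicle treated cultures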; conditions: S. cerevisiae cln2 rad14 strain, hits give high values
# How it was run: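 Relative to vehicle controls, growth inhibition of compound-treated cln2 rad14 yeast was recorded.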
# [5] = NCI Yeast Anticancer Drug Screen. Data for the bub3 strain (AID 167); conditions: S. cerevisiae bub3 mutant strain, hits give high values
# How it was run: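 Inhibition values come from growth of compound-treated mutant yeast normalised to vehicle-treated controls.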
# [6] = NCI Yeast Anticancer Drug Screen. Data for the mlh1 rad18 strain (AID 175); conditions: S. cerevisiae mlh1 rad18 strain growth inhibition, hits give high values
# How it was run: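 Test agents were incubated with a yeast strain of defined genotype (DNA damage repair defect). Inhibition of growth was derived by comparison with vehicle-exposed cultures.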
# [7] = at 5.0 µM (retest, dose inferred, filed as 0.5)
# [8] = at 50.0 µM (retest, dose inferred, filed as 5.0)
Structure (SMILES),"growth inhibition [1, 7]","growth inhibition [1, 8]",growth inhibition ([1]; at 50.0 µM),"growth inhibition [2, 7]","growth inhibition [2, 8]",growth inhibition ([2]; at 50.0 µM),"growth inhibition [3, 7]","growth inhibition [3, 8]",growth inhibition ([3]; at 50.0 µM),"growth inhibition [4, 7]","growth inhibition [4, 8]",growth inhibition ([4]; at 50.0 µM),"growth inhibition [5, 7]","growth inhibition [5, 8]",growth inhibition ([5]; at 50.0 µM),"growth inhibition [6, 7]","growth inhibition [6, 8]",growth inhibition ([6]; at 50.0 µM)
COc1cc(OC)c(C2CC(C)(OC)Oc3cc4c(cc32)OCO4)c(OC)c1 (stereo not given),4%,10%,4.35%,6%,3%,17.1%,2%,12%,3.8%,5%,-4%,5.45%,0%,-1%,-2.6%,5%,19%,27.9%
Nc1cc(Cl)c(I)cc1Cl,7%,98% (active),74.5% (active),-15%,99% (active),15.8%,-1%,100% (active),50.1%,-7%,97% (active),32.3%,-8%,99% (active),69.2%,34%,99% (active),86.8% (active)
COC(=O)C(CBr)CBr,25%,100% (active),-20.9%,34%,99% (active),9.55%,22%,98% (active),-5.25%,21%,99% (active),10.7%,47%,100% (active),5.8%,39%,99% (active),-14.7%
CC(C)CCCC(C)C1CCC2(C)C3=CCC4C(C)(CCC(O)C4(C)C)C3=CCC12C (stereo not given),0%,83% (active),89% (active),-18%,94% (active),73% (active),11%,95% (active),98% (active),-8%,84% (active),97.7% (active),-6%,95% (active),93.3% (active),21%,97% (active),90.8% (active)
O=C1C(=O)C(Cc2ccccc2)(c2ccccc2)C(=O)N1c1ccccc1 (stereo not given),0%,42%,68.2%,-3%,59%,6.25%,-2%,70% (active),54.6%,3%,22%,-9.8%,-1%,52%,10.3%,1%,62%,40.4%
COc1cccc(C2CC(C)(O)Oc3cc4c(cc32)OCO4)c1 (stereo not given),4%,36%,33.8%,5%,16%,50.7%,-12%,9%,29.4%,8%,44%,54.6%,2%,57%,46.4%,-14%,38%,53%
CCCCCCN(CCCCCC)P(=O)(N1CC1C)N1CC1C (stereo not given),-2%,99% (active),-11.6%,-5%,99% (active),32.4%,-3%,33%,10.1%,3%,99% (active),-7.75%,7%,99% (active),81.2% (active),-2%,99% (active),24.9%
O=C(c1ccc([N+](=O)[O-])cc1)C(Br)C(Br)c1ccnc2ccccc12 (stereo not given),25%,80% (active),98.2% (active),23%,63%,99.1% (active),21%,91% (active),98.9% (active),-1%,69%,96.7% (active),3%,86% (active),98.8% (active),18%,95% (active),98.8% (active)
COc1ccc(C2COc3cc(OC(C)=O)c(OC(C)=O)cc3C2)cc1 (stereo not given),-1%,93% (active),96.1% (active),2%,95% (active),95.9% (active),1%,93% (active),95% (active),4%,93% (active),94.9% (active),24%,96% (active),97.1% (active),-3%,94% (active),96.6% (active)
O=C1C(=O)C2CC3(CC1N2Cc1ccccc1)OCCO3,11%,95% (active),98% (active),-28%,79% (active),96.5% (active),36%,93% (active),96.9% (active),5%,43%,95.2% (active),-10%,78% (active),86.5% (active),34%,94% (active),95.5% (active)
O=C(O)c1c(Br)c(Br)c(Br)c(Br)c1-c1c2ccc(=O)cc-2oc2cc(O)ccc12,94% (active),93% (active),84.1% (active),95% (active),96% (active),88.7% (active),87% (active),96% (active),87.1% (active),88% (active),95% (active),87.8% (active),91% (active),95% (active),85.8% (active),94% (active),92% (active),83.5% (active)
O=C1CCS(=O)(=O)c2ccccc21,21%,100% (active),91.2% (active),-2%,99% (active),65.4%,24%,99% (active),57.7%,3%,94% (active),36.9%,34%,99% (active),33.4%,36%,99% (active),64%
O=C(OCCN=c1c2ccccc2ccc2ccccc12)c1ccccc1,0%,97% (active),42%,-14%,94% (active),31.4%,-43%,83% (active),65.3%,22%,36%,29.8%,2%,98% (active),71% (active),-19%,98% (active),15.7%
O=C1/C(=C\c2ccccc2)C(NC2CCCCC2)c2ccccc21 (stereo not given),73% (active),99% (active),99.6% (active),43%,99% (active),99.7% (active),65%,98% (active),99.7% (active),37%,100% (active),99.5% (active),75% (active),99% (active),99.5% (active),74% (active),99% (active),99.5% (active)
CCOCCC(=O)N1c2ccccc2CC1c1c[nH]c2ccccc12 (stereo not given),-6%,36%,74.3% (active),-9%,32%,4.65%,-8%,59%,51.6%,-57%,36%,8.45%,-8%,48%,0.45%,-4%,34%,67.1%
COc1ccc(CCC2(C)OCCC(C)O2)cc1 (stereo not given),12%,92% (active),-13.5%,13%,96% (active),-6.35%,16%,91% (active),-4.35%,10%,95% (active),28.6%,-3%,76% (active),-16.1%,19%,94% (active),-26.8%
CC(C)=CCC/C(C)=C/COc1ccc(/C=C2/C(=O)N(O)[C@@H](C)C(=O)N2O)cc1,51%,97% (active),80.8% (active),52%,98% (active),78.2% (active),66%,92% (active),78.9% (active),54%,89% (active),70.7% (active),68%,97% (active),83.3% (active),32%,96% (active),79.2% (active)
CCN1CCC(O)(/C=C/c2ccccc2)C(C(=O)/C=C/c2ccccc2)C1 (stereo not given),11%,89% (active),97.7% (active),6%,80% (active),98.2% (active),13%,82% (active),97.8% (active),13%,74% (active),85.1% (active),8%,94% (active),98.9% (active),19%,93% (active),96% (active)
COC1=Nc2ccccc2S(=O)(=O)C=C1,4%,87% (active),98.2% (active),3%,79% (active),98.5% (active),2%,89% (active),99.2% (active),6%,79% (active),95.8% (active),11%,98% (active),98.7% (active),12%,94% (active),98.3% (active)
Cc1ccc2nn(-c3ccc(O)cc3)nc2c1,11%,45%,50.3%,16%,42%,22.6%,7%,38%,27%,6%,39%,29.3%,28%,69%,74.5% (active),12%,50%,74.2% (active)
